PLCb3 inh: human PLC-beta3 inhibitors, primary screen, biochemical, fluorescence; Purified PLC-beta3, fluorogenic substrate; 1-phosphatidylinositol 4,5-bisphosphate phosphodiesterase beta-3 (Homo sapiens), Q01970; AID 720704, 2013; inhibition, % at 12.2 µM; actives 0.18% (n = 370,000)
PLC-gamma1 inh: PLC-gamma1 enzyme inhibitors, primary screen, biochemical, fluorescence, purified enzyme | 1-phosphatidylinositol 4,5-bisphosphate phosphodiesterase gamma-1 (Homo sapiens), P19174 | fluorogenic substrate | inhibition, % at 12.2 µM | actives 0.84% (n = 370,000); in the data active = inhibition above about 9.5%
HGIII-sPLA2 inh: human group III sPLA2 inhibitors, primary screen, biochemical, QFRET, BODIPY PC-A2 liposome substrate; Group 3 secretory phospholipase A2 (Homo sapiens), Q9NZ20; QFRET BODIPY PC-A2 liposome hydrolysis, fluorescence; inhibition, % at 12.2 µM; actives 0.56% (n = 370,000);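 active = inhibition above mean plus 3 SD of compounds lying within the high and low control bounds, cut at about 19% in these data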
ADAM17 inh: ADAM17 inhibitors, primary screen, biochemical, QFRET; Disintegrin and metalloproteinase domain-containing protein 17 (Homo sapiens), P78536; recombinant ADAM17, EDANS/DABCYL FRET peptide cleavage; inhibition, % at 6.95 µM; actives 0.83% (n = 370,000); AID 720648, 2013;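 active = inhibition above the mean of compounds lying between control limits plus 3 SD, set per campaign, cut at about 8.5% in these data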
Target sequence (P78536 215-824 limits assumed): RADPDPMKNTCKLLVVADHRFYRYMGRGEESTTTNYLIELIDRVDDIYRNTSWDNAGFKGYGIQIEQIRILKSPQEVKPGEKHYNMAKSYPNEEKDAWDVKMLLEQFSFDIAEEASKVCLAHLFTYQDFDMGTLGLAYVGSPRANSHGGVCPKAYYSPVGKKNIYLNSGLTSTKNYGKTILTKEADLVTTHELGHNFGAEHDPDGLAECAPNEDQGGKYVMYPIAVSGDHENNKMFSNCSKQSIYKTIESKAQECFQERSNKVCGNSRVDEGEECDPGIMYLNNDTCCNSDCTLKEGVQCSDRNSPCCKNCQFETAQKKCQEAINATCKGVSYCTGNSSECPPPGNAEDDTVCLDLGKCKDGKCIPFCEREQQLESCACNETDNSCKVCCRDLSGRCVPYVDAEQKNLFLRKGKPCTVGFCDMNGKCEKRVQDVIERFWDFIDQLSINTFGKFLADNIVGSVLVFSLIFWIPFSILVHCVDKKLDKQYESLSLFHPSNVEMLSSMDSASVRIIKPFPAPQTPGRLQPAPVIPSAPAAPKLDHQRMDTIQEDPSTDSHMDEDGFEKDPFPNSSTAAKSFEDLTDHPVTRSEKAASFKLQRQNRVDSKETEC
proKLK7 act: proKLK7 zymogen activators, primary screen, biochemical, fluorescence intensity; Kallikrein-7 (Homo sapiens), P49862; purified proKLK7, EDANS-DABCYL substrate fluorescence; 100% is mature enzyme control, 0% vehicle; activation, % at 7 µM; actives 0.9% (n = 370,000);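 active = activation above the mean of all tested compounds plus 3 SD, computed per campaign excluding outliers beyond control limits, cut at about 13% in these data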
ADAM10 inh: human ADAM10 inhibitors, primary screen, biochemical, QFRET, HTS | actives 0.62% (n = 370,000) | inhibition, % at 7 µM | recombinant ADAM10, EDANS/DABCYL FRET peptide cleavage, 3 h | AID 720582, 2013;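 active = inhibition above a per-campaign cutoff equal to the mean of compounds falling between control-based bounds plus 3 SD, cut at about 20% in these data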
PLCg1 ctr: PLC-gamma1 enzyme inhibitors, counter-screen for PLC-beta3 inhibitor project, biochemical, fluorescence | AID 743258, 2014 | inhibition, % at 12.3 µM | actives 3.1% (n = 3,300) | shares compounds with PLC-gamma1 inh | purified PLC-gamma1, fluorogenic substrate; in the data active = inhibition above about 9.5%
PLCbeta3 conf: PLC-beta3 inhibitor confirmation, biochemical, fluorescence, purified enzyme; shares compounds with PLC-gamma1 inh; fluorogenic substrate fluorescence; AID 743261, 2014; actives 1% (n = 3,300); inhibition, % at 12.3 µM
Of the large screens only hits and unclear results are named; the others gave an inactive call (follow-up assays come after a bar, where shown); ! = not confirmed by another sample. Hits are enriched below; roughly 3.4% of the tested compounds scored in any of these assays. Rule as the data show it, unless noted: active = inhibition above about 11%; inactive = the rest.

O=C(COC(=O)c1cccs1)NCc1ccc2c(c1)OCO2	PLC-gamma1 inh 10 | PLCg1 ctr inactive | PLCbeta3 conf inactive
COc1cccc(C(c2c(C)[nH]n(-c3ccccc3)c2=O)c2c(C)[nH]n(-c3ccccc3)c2=O)c1OC	PLC-gamma1 inh 18 | PLCg1 ctr inactive | PLCbeta3 conf inactive
COCCCNCCCOc1ccc(C(C)(C)c2ccccc2)cc1	none
NC(=O)C1CCN(c2ccnc(Cl)n2)CC1	none (no result: proKLK7 act)
Oc1ccccc1-c1cc(-c2ccc(F)cc2)n[nH]1	none
O=C(c1ccc(N2CCN(C(=O)c3ccccc3)CC2)cc1)c1cccc(F)c1	none
C#CCOc1ccc(Br)cc1C(c1c(C)[nH][nH]c1=O)c1c(C)[nH][nH]c1=O	PLC-gamma1 inh 62 | PLCg1 ctr inactive | PLCbeta3 conf inactive
O=C(CN(CCc1ccccc1)S(=O)(=O)c1ccc(Cl)s1)N1CCOCC1	none
O=C1CCc2cc(S(=O)(=O)Nc3ccc4c(c3)OCCO4)ccc2N1	none (no result: proKLK7 act)
Cc1cc(C(=O)N/N=C/C=C/c2cccc([N+](=O)[O-])c2)n[nH]1	PLC-gamma1 inh 11 | PLCg1 ctr inactive | PLCbeta3 conf inactive
CCOCCCNC(=O)/C(C#N)=C/c1ccc(Cl)c([N+](=O)[O-])c1	none
CC(C)[C@H](N)C(=O)N1CCC[C@@H]1C(=O)N1CCC2CCN(S(=O)(=O)c3ccccc3)CC21 (some centres not stated)	none
CCOc1ccccc1N/C=C(\C#N)c1nc2ccccc2n1C	PLC-gamma1 inh 9.6 | PLCg1 ctr inactive | PLCbeta3 conf inactive
O=C(Nc1ccncc1)c1ccc2c(c1)C(=O)N(CC1CCCO1)C2=O (configuration not stated)	PLC-gamma1 inh 11 | PLCg1 ctr inactive | PLCbeta3 conf inactive
Cc1ccc(NC(=O)NNC(=O)CCn2nc(C)c([N+](=O)[O-])c2C)cc1C	none
O=C(Nc1cc(Cl)ccc1F)C1CCCN(c2nnc(-n3cccc3)s2)C1 (configuration not stated)	none
Cc1ccc(C(=O)NCCCN2CCOCC2)cc1S(=O)(=O)N1CCOCC1	PLC-gamma1 inh 10 | PLCg1 ctr inactive | PLCbeta3 conf inactive
CN1[C@@H](Cc2ccccc2)COc2cc(F)ccc2S1(=O)=O	none
O=C(Nc1ccc(Cl)c([N+](=O)[O-])c1)c1ccncc1	PLC-gamma1 inh 10.8 | PLCg1 ctr inactive | PLCbeta3 conf inactive
Cc1cc(Cl)ccc1NC(=S)NCc1ccccc1	none
CCOC(=O)c1csc(NC(=O)C2CCCN(S(=O)(=O)c3ccc([N+](=O)[O-])cc3)C2)n1 (configuration not stated)	none
O=C(c1ccc(NC2=NC3CS(=O)(=O)CC3S2)cc1)N1CCN(Cc2ccccc2)CC1 (configuration not stated)	PLC-gamma1 inh 9.8 | PLCg1 ctr inactive | PLCbeta3 conf inactive
Cc1nn(-c2ccccc2)c(OC(=O)c2cccs2)c1S(=O)(=O)c1ccccc1	PLC-gamma1 inh 14 | PLCg1 ctr inactive | PLCbeta3 conf inactive
CCOc1ccccc1Oc1c(C)oc2cc(OC(=O)N3CCOCC3)ccc2c1=O	none
Cc1ccc2[nH]c(O)c(N=NC(=O)CCc3ccccc3)c2c1Br	PLC-gamma1 inh 9.9 | PLCg1 ctr inactive | PLCbeta3 conf inactive
CN(C)S(=O)(=O)c1ccc(C(=O)Nc2nnc(Cc3ccccc3)s2)cc1	PLCb3 inh 11 | PLCg1 ctr inactive | PLCbeta3 conf inactive
CCc1cc(C(=O)OC)c(NC(=O)CC2NCCNC2=O)s1 (configuration not stated)	none
C(=NOCc1ccccc1)c1ccncc1	PLC-gamma1 inh 10.2 | PLCg1 ctr inactive | PLCbeta3 conf inactive
COC(=O)C1=C(C)N(Cc2ccc(C(F)(F)F)cc2)C(=NCc2ccc(C(F)(F)F)cc2)NC1c1ccccc1 (configuration not stated)	none
O=C(NCCc1ccccc1)C(=O)NN=C1CCCC1	PLC-gamma1 inh 9.7 | PLCg1 ctr inactive | PLCbeta3 conf inactive
COc1ccc(NC2CCCN(C(=O)CCc3cn[nH]c3)C2)cc1 (configuration not stated)	PLC-gamma1 inh 10 | PLCg1 ctr inactive | PLCbeta3 conf inactive
CCC1CCCCN1CCCNC(=O)c1cn(C)c2ccc(S(=O)(=O)N(C)C3CCCCC3)cc2c1=O (configuration not stated)	PLC-gamma1 inh 12 | PLCg1 ctr inactive | PLCbeta3 conf inactive
CCCCNC(=O)CSc1nc2ccccc2c(=O)n1CC1COc2ccccc2O1 (configuration not stated)	PLC-gamma1 inh 13 | PLCg1 ctr inactive | PLCbeta3 conf inactive
COCCCNC(=O)C[C@H]1C[C@@]2(C(=O)OC)C(=C[C@H](C3CCCC3)O[C@@H]2C)N(CCc2ccc(OC)c(OC)c2)C1=O	none
O=C(Nc1ccc(F)c(Cl)c1)c1nsc(Cl)c1Cl	PLC-gamma1 inh 11 | PLCg1 ctr inactive | PLCbeta3 conf inactive
Fc1ccc(NC2CCC23CCC(c2ccccc2)CC3)cc1C(F)(F)F (configuration not stated)	none (no result: proKLK7 act)
COc1ccc(S(=O)(=O)N2CCC(N3CCCCC3)CC2)cc1	PLC-gamma1 inh 9.7 | PLCg1 ctr inactive | PLCbeta3 conf inactive
Nc1nc(CSC(=S)N2CCCCC2)nc(Nc2ccccc2)n1	none
Cc1ccc(NC=C(S(=O)(=O)c2ccccc2)S(=O)(=O)c2ccccc2)c(C)c1	PLC-gamma1 inh 13 | PLCg1 ctr inactive | PLCbeta3 conf inactive
CCn1c(CNc2ccc(Cl)cc2)nnc1SCC(=O)NCc1ccccc1	none
Cc1ccc(-c2nn(-c3ccccc3)cc2C(=O)Nc2ccc(C)c(S(=O)(=O)N3CCOCC3)c2)cc1	PLC-gamma1 inh 9.6 | PLCg1 ctr inactive | PLCbeta3 conf inactive
O=C(O)CCC(=O)N1CCc2cc(S(=O)(=O)N(CCc3ccccc3)Cc3ccccc3)ccc21	PLC-gamma1 inh 10 | PLCg1 ctr inactive | PLCbeta3 conf inactive
CCCCNC(=O)C1(C)CCCCN1C(=O)c1ccc(F)c(C)c1 (configuration not stated)	PLC-gamma1 inh 14 | PLCg1 ctr inactive | PLCbeta3 conf inactive
Cc1ccc(N(CC(N)=O)C2SC(=O)N(Cc3ccccc3)C2=O)cc1 (configuration not stated)	PLC-gamma1 inh 9.6 | PLCg1 ctr inactive | PLCbeta3 conf inactive
O=C(CCCCCN1C(=O)C2C3C=CC(C3)C2C1=O)Nc1cc(F)cc(F)c1 (configuration not stated)	none

Bioassay records as filed in PubChem BioAssay.
